Results filed as inconclusive are left out. The source made the active and inactive calls. Calls come from the whole dose curve; as a rule, active = well fitted curve in the direction sought with a large enough effect; inconclusive = small, poorly fitted or top-dose-only effect, or another doubt; inactive = no such curve, though single readings can be large; an effect the other way counts as inactive or inconclusive.
Key:
[1] = KB-8-5-11 P-gp reporter qHTS against the NCATS DSHEA and TCM libraries (AID 1919977); note: 0% is about no effect
Method in brief: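 Cells were seeded, allowed ~4 h to attach, dosed by pin tool (substance titrations), incubated ~72 h at 37C, then lysed with CellTiter-Glo for 30 min at room temperature before luminescence reading.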

[2] = Quantitative High-Throughput drug screen in 47 multiple myeloma cell lines against the NCATS MIPE library collection: XG6_PLB cell viability assay (AID 1919865); note: nearly all actives have a fitted effect of over 40% in size; note: potency is the fitted concentration of half-maximal effect
Method in brief: (§1)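 MIPE 4.0 approved/investigational drugs; 500 cells/well; 48 h 37 °C humidified 5% CO2; CTG luminescence readout; DMSO = 100%, media = 0% viability.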

[3] = Quantitative High-Throughput drug screen in 47 multiple myeloma cell lines against the NCATS MIPE library collection: PE2_PLB cell viability assay (AID 1919869); note: nearly all actives have a fitted effect of over 35% in size; note: potency is the fitted concentration of half-maximal effect
Method in brief: as §1

[4] = Quantitative High-Throughput drug screen in 47 multiple myeloma cell lines against the NCATS MIPE library collection: RPMI8226_ATCC cell viability assay (AID 1919871); note: nearly all actives have a fitted effect of over 30% in size; note: potency is the fitted concentration of half-maximal effect
Method in brief: as §1

[5] = Quantitative High-Throughput drug screen in 47 multiple myeloma cell lines against the NCATS MIPE library collection: OPM2_DSMZ cell viability assay (AID 1919872); note: nearly all actives have a fitted effect of over 30% in size
Method in brief: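 Primary qHTS used for cherry-picking: cells at 500/well, library compounds for 48 h (37C, 5% CO2), luminescent ATP assay.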

[6] = Quantitative High-Throughput drug screen in 47 multiple myeloma cell lines against the NCATS MIPE library collection: KMS11_JCRBsus cell viability assay (AID 1919873); note: nearly all actives have a fitted effect of over 50% in size; note: potency is the fitted concentration of half-maximal effect
Method in brief: as §1

[7] = Quantitative High-Throughput drug screen in 47 multiple myeloma cell lines against the NCATS MIPE library collection: U266_ATCC cell viability assay (AID 1919864); note: nearly all actives have a fitted effect of over 35% in size; note: potency is the fitted concentration of half-maximal effect
Method in brief: as §1

[8] = Quantitative High-Throughput drug screen in 47 multiple myeloma cell lines against the NCATS MIPE library collection: XG1_PLB cell viability assay (AID 1919866); note: nearly all actives have a fitted effect of over 35% in size; note: potency is the fitted concentration of half-maximal effect
Method in brief: as §1

[9] = Quantitative High-Throughput drug screen in 47 multiple myeloma cell lines against the NCATS MIPE library collection: KMS28BM_JCRB cell viability assay (AID 1919874); note: nearly all actives have a fitted effect of over 35% in size; note: potency is the fitted concentration of half-maximal effect
Method in brief: as §1

[10] = Quantitative High-Throughput drug screen in 47 multiple myeloma cell lines against the NCATS MIPE library collection: VP6_DJ cell viability assay (AID 1919867); note: nearly all actives have a fitted effect of over 40% in size; note: potency is the fitted concentration of half-maximal effect
Method in brief: as §1

[11] = Quantitative High-Throughput drug screen in 47 multiple myeloma cell lines against the NCATS MIPE library collection: UTMC2_PLB cell viability assay (AID 1919868); details: CellTiter-Glo ATP luminescence, 48 h; note: potency is the fitted concentration of half-maximal effect; nearly all actives have a fitted effect of over 55% in size
Method in brief: as §1

[12] = Quantitative High-Throughput drug screen in 47 multiple myeloma cell lines against the NCATS MIPE library collection: PCM6_Riken cell viability assay (AID 1919870); note: nearly all actives have a fitted effect of over 30% in size; note: potency is the fitted concentration of half-maximal effect
Method in brief: as §1

[13] = biological target: Cytochrome P450 3A4 (Homo sapiens) (UniProt P08684); test: qHTS for inhibitors of CYP3A4 against the NCATS DSHEA and TCM libraries (AID 1919971);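 note: % is set by controls: 0 for no effect and ±100 for the full control effect; inhibition lowers luminescence from luciferin made by CYP3A4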
Chain of Cytochrome P450 3A4 (Homo sapiens) (P08684 whole entry, looked up): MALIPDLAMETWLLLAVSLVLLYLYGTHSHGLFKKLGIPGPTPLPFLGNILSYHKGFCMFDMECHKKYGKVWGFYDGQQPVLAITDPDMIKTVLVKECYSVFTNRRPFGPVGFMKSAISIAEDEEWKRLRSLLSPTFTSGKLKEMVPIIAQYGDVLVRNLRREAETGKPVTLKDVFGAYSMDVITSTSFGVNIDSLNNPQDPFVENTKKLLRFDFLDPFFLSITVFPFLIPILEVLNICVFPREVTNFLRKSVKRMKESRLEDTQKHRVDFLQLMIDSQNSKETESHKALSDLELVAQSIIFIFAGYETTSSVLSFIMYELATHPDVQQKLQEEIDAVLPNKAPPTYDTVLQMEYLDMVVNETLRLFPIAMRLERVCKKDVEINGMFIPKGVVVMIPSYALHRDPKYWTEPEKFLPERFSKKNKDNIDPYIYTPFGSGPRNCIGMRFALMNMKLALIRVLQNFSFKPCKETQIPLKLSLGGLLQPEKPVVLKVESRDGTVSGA
Method in brief: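 Luminescent P450-Glo format: compounds preincubated 15 min with enzyme and luciferin substrate, reaction run 30-45 min after NADPH regeneration solution. Intraplate controls: ketoconazole for CYP3A4 and CYP2C19, sulfaphenazole for CYP2C9.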

[14] = biological target: Cytochrome P450 2D6 (Homo sapiens) (UniProt P10635); test: qHTS for inhibitors of CYP2D6 against the NCATS DSHEA and TCM libraries (AID 1919972); note: % is set by controls: 0 for no effect and ±100 for the full control effect
Chain of Cytochrome P450 2D6 (Homo sapiens) (P10635 whole entry, looked up): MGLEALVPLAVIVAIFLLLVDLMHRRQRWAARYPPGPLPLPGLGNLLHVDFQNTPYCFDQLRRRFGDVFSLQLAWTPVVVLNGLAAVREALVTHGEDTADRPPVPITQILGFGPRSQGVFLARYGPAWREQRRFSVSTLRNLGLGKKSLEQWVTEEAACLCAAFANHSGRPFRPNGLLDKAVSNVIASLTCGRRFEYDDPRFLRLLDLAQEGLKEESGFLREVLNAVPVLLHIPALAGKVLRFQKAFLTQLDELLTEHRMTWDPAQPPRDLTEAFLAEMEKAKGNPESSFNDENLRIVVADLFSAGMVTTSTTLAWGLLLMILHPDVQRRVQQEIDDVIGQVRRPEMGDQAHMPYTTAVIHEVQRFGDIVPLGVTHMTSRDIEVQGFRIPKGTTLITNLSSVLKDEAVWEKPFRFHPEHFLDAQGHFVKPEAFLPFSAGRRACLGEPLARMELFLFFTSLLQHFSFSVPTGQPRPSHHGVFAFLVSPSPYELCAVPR
Method in brief: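 Luminescent P450-Glo read-out of CYP2D6 turnover of a luciferin substrate after NADPH-driven reaction of 30-45 min at room temperature. Compounds were first preincubated 15 min with enzyme at titrated concentrations; quinidine was the intraplate control.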

[15] = KB-3-1 P-gp reporter qHTS against the NCATS DSHEA and TCM libraries (AID 1919975); note: 0% is about no effect
Method in brief: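 72 h exposure of KB-3-1 cells (DMEM, 10% FBS) to DSHEA/TCM samples, concentration-response; cell viability measured as CellTiter-Glo luminescence after 30 min at room temperature.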

[16] = biological target: Cytochrome P450 1A2 (Homo sapiens) (UniProt P05177); test: qHTS for inhibitors of CYPIA2 against the NCATS DSHEA and TCM libraries (AID 1919976);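 note: light from luciferin formed by CYP1A2 from a pro-luciferin substrate; series mostly up to about 37 µM; % is set by controls: 0 for no effect and ±100 for the full control effect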
Chain of Cytochrome P450 1A2 (Homo sapiens) (P05177 whole entry, looked up): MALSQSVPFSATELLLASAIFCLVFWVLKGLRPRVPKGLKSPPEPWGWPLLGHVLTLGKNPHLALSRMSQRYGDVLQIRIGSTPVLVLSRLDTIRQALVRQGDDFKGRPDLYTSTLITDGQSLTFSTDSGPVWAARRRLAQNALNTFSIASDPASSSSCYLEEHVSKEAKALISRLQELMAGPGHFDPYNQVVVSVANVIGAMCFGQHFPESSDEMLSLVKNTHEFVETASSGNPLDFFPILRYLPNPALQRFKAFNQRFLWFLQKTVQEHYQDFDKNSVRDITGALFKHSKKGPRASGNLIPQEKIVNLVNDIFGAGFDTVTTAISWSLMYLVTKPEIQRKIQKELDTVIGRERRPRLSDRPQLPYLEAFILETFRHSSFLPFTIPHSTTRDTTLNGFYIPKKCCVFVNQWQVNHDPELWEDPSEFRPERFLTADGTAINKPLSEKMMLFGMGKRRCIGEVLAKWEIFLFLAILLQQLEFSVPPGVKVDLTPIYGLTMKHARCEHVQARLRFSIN
Method in brief: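 Human CYP1A2 with pro-luciferin substrate (typically 100 mM KPO4), 15 min preincubation with compound, then 1x NADPH regeneration for 30-45 min at room temperature in the dark. Luciferin quantified by luciferase luminescence; furafylline intraplate control.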

[17] = qHTS Counterscreen for compound interference against the NCATS DSHEA and TCM libraries (AID 1919978); details: firefly luciferase detection reagent interference, luminescence; note: % of control where 0% means no effect
Method in brief: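 Read-out is luminescence after 30 min at RT with luciferin detection reagent. Before that, compounds (19.5 nM to 39.8 uM final) sat 15 min at RT with 1 uM D-luciferin or 100 mM potassium phosphate buffer. PTC124 served as intraplate control.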

[18] = Dual reporter qHTS for agonist of Pregnane X Receptor (hPXR) against the NCATS DSHEA and TCM libraries: Fluorescence readout (AID 1920058); note: 0% is about no effect
Method in brief: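 hPXR-Luc HepG2 cells, 2000/well in charcoal-stripped serum, attached 5 h, dosed for ~24 h at 37 °C. Fluorescence read is CellTiter-Fluor viability (Ex/Em 405/540 nm); rifampicin positive, tetraoctyl ammonium bromide (92 µM) cytotoxicity controls.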

[19] = biological target: Nuclear receptor subfamily 1 group I member 2 (Homo sapiens) (UniProt O75469); test: Dual reporter qHTS for agonist of Pregnane X Receptor (hPXR) against the NCATS DSHEA and TCM libraries: Luminescence readout (AID 1920059); note: 0% is about no effect
Chain of Nuclear receptor subfamily 1 group I member 2 (Homo sapiens) (O75469 whole entry, looked up): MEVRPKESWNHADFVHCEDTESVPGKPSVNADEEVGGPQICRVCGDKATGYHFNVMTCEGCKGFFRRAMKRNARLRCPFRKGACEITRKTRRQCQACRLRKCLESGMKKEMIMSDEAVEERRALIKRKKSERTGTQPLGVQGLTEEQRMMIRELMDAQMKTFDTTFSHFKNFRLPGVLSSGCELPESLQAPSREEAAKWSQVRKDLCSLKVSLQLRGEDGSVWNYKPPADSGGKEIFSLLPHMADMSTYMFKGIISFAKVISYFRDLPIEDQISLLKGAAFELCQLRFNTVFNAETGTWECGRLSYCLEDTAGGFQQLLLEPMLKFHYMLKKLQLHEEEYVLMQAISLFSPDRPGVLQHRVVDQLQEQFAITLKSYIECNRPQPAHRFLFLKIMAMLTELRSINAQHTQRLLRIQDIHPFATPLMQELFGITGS
Method in brief: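 hPXR-LucHepG2 cells in phenol red-free DMEM with 5% charcoal-stripped FBS, 2000 cells/well, attached 5 h, then exposed 24 h at 37C to compounds; rifampicin as positive agonist control (2.8 nM–92 uM). Luciferase luminescence read.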

[20] = biological target: Nuclear receptor subfamily 1 group I member 2 (Homo sapiens) (UniProt O75469); test: Dual reporter qHTS for antagonist of Pregnane X Receptor (hPXR) against the NCATS DSHEA and TCM libraries: Luminescence Readout (AID 1920060); note: 0% is about no effect
Method in brief: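 Rifampicin-stimulated (2 uM final) hPXR-luciferase HepG2 cells were treated for 24 h with DSNP/TCM substances. Viability came from CellTiter-Fluor fluorescence, reporter activity from ONE-Glo luminescence.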

Nc1nc2ncc(CNc3ccc(C(=O)N[C@@H](CCC(=O)O)C(=O)O)cc3)nc2c(=O)[nH]1
inactive: outcome [1]

O=c1ccc2ccccc2o1
inactive: outcome [1]

COc1ccc2cc3[n+](cc2c1OC)CCc1cc2c(cc1-3)OCO2
inactive: outcome [1]

NC(N)=NCCC[C@H](N)C(=O)O
inactive: outcome [1]

O=C(O)c1nn(Cc2ccc(Cl)cc2Cl)c2ccccc12
inactive: Potency [2] | Potency [3] | Potency [4] | outcome [5] | Potency [6]

COc1ccc(C(=O)N2CCCC2=O)cc1
inactive: Potency [7] | Potency [2] | Potency [8] | Potency [3]
active: Potency [4] 2350 nM | Potency [6] 20900 nM | Potency [9] 8330 nM

OC[C@H]1O[C@@H](OCCc2ccc(O)cc2)[C@H](O)[C@@H](O)[C@H]1O
inactive: outcome [1]

OC1C(O)C(O)C(O)C(O)C1O (stereo not drawn)
inactive: outcome [1]

C[C@@H]1C[C@@H]([C@H](O)CC2CC(=O)NC(=O)C2)C(=O)[C@@H](C)C1
active: Potency [7] 1050 nM | Potency [2] 743 nM | Potency [8] 372 nM | Potency [10] 296 nM | Potency [11] 833 nM | Potency [3] 1480 nM | Potency [12] 935 nM | Potency [4] 833 nM | Potency [6] 187 nM | Potency [9] 833 nM

O=C(/C=C/c1ccc(O)c(O)c1)O[C@@H]1C[C@@](OC(=O)/C=C/c2ccc(O)c(O)c2)(C(=O)O)C[C@@H](O)[C@@H]1O
inactive: outcome [1]

C/C=C/c1ccc(OC)cc1
inactive: outcome [1]

Cn1c(=O)c2c(ncn2C)n(C)c1=O
inactive: outcome [1]

C[C@]12CC[C@H](O)CC1=CC[C@@H]1[C@@H]2CC[C@]2(C)C(=O)CC[C@@H]12
inactive: outcome [13] | outcome [14] | outcome [15] | outcome [16] | outcome [1] | max response [17] -2.96% | outcome [18] | outcome [19] | outcome [20]

COC(=O)C1=CCCN(C)C1
inactive: Potency [2] | Potency [10] | Potency [3] | Potency [12] | outcome [5] | Potency [6] | Potency [9]

O=C1O[C@H]([C@@H](O)CO)C(O)=C1O
inactive: outcome [1]
